± gives the standard deviation of the averaged measurements.
Compound: C=CCN=C=S [allyl isothiocyanate]
Assay: control-subtracted net OSN firing rate; higher = stronger neuronal activation
Conditions: odorant dilution (vol/vol): 1/100
Method in brief: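 Single sensillum recordings from palp or antennal sensilla olfactory sensory neurons in 1–5-day-old fed female flies. These were D. melanogaster wild-type, mutant or at1 empty-neuron lines expressing Or42a homologs, or Scaptomyza species. Odorants at 1:100 vol/vol in mineral oil or dimethyl sulfoxide (20 μl on filter paper) were given as 1 s pulses into 16 ml/min filtered air. Spikes were counted over 0.5 s from 0.2 s after onset, background-subtracted, doubled and solvent-corrected. Values are replicate means.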

Target | control-subtracted net OSN firing rate [spikes/s]
Canton-S (D. melanogaster) at4c | 1.33 ± 4.7
Canton-S (D. melanogaster) ab1a | -3.67 ± 15
Canton-S (D. melanogaster) ai2b | -1.14 ± 4.3
TrpA1- (D. melanogaster) pb1a | 152 ± 22
Canton-S (D. melanogaster) at1 | -0.286 ± 14
Canton-S (D. melanogaster) ai2a | 4 ± 7.8
Canton-S (D. melanogaster) ab5a | -2 ± 7.1
Canton-S (D. melanogaster) ab2b | -6 ± 4
Canton-S (D. melanogaster) ab2a | -1.33 ± 2.4
Canton-S (D. melanogaster) ab9b | 2.33 ± 17
Canton-S (D. melanogaster) ai3a | 0.667 ± 6
Canton-S (D. melanogaster) ab1d | -4.33 ± 9.1
Canton-S (D. melanogaster) ab10a | 8.8 ± 6.8
w1118 (D. melanogaster) pb1a | 91.3 ± 46
Canton-S (D. melanogaster) at4a | -3 ± 7.5
Canton-S (D. melanogaster) ab6a | 2.67 ± 5.9
Or42a- (D. melanogaster) pb1a | -2.5 ± 4

Target | control-subtracted net OSN firing rate [spikes/s]
Canton-S (D. melanogaster) ab1c | -3.33 ± 11
Canton-S (D. melanogaster) ab7a | -8.86 ± 13
Canton-S (D. melanogaster) ab3a | 30 ± 16
Canton-S (D. melanogaster) ai3c | 6 ± 13
Canton-S (D. melanogaster) ab3b | -4.33 ± 7.5
Canton-S (D. melanogaster) ab7b | -5.14 ± 9.4
Canton-S (D. melanogaster) ab4a | 83.1 ± 18
Canton-S (D. melanogaster) ab4b | -2.57 ± 3.2
Canton-S (D. melanogaster) ab5b | -3.14 ± 11
Canton-S (D. melanogaster) at4b | -3 ± 6.5
Canton-S (D. melanogaster) ab1b | 15.3 ± 20
Canton-S (D. melanogaster) ab8b | 45.4 ± 36
Canton-S (D. melanogaster) ab6b | -5.33 ± 19
Canton-S (D. melanogaster) ab9a | 41 ± 45
Canton-S (D. melanogaster) ab10b | 0.4 ± 5.7
Canton-S (D. melanogaster) ai3b | 3.67 ± 7.3
Canton-S (D. melanogaster) ab8a | 31.1 ± 18

Reference: the supplement of paper PMC11482750
